Compounds without any hit were thinned out: in the full panel of roughly 83,000, 20% have a hit.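 Values shown are percent growth following 48 h exposure of cells in 96-well plates to a single concentration of compound; below 10 was considered active.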 Values without a mark were called inactive. Activity calls are given as the source filed them.

Common to all, as to test: NCI-60 one-dose screen, 48 h (100 = growth as untreated, 0 = no growth, -100 = all killed)
Conditions in all cases: 10 µM unless noted

The subject of test [1] is RPMI-8226 leukemia.
The test system of test [2] is OVCAR-8 ovarian.
Test [3] relates to OVCAR-5 ovarian.
Test [4] concerns SK-OV-3 ovarian.
The test system of test [5] is IGROV1 ovarian.
Test [6] deals with OVCAR-3 ovarian.
Test [7] concerns HS 578T breast.
Test [8] concerns NCI/ADR-RES ovarian.
Test [9] relates to T-47D breast.
For test [10], the system named is BT-549 breast.
Test [11] deals with MDA-MB-435 melanoma.
For test [12], the system named is SW-620 colon.
The subject of test [13] is MCF7 breast.
In test [14] the test system is HCT-116 colon.
Test [15] has as its system HCC-2998 colon.
For test [16], the system named is KM12 colon.
Test [17] deals with OVCAR-4 ovarian.

As to `Cc1ccc2ccccc2c1C[n+]1ccccc1`, the growth in test [1] was 80.9%; in test [2] it was 91.7%; in test [3], 116%; in [4], 100%; in test [5], 101%; in test [6], 102%. Besides, the growth in test [7] is 95.1%; in [8], 104%; in test [9], 109%; in test [10], 79.8%; in [11], 102%; in test [12], 99.7%. The growth in [13] was 93.9%; in test [14] it was 101%; in test [15], 95.2%; in test [16], 87.8%.

As for `N#Cc1ccc(N2Cc3ccccc3OC3=C2C(=O)c2c(O)ccc(O)c2C3=O)cc1`, the growth is 5.99% (active) in [1]; 3.86% (active) in [2]; -1.88% (active) in [3]; -43.4% (active) in [17]; 63.8% in test [4]; -93.2% (active) in test [6]. In addition, the growth is -14.4% (active) in test [7]; 19.7% in test [8]; -46% (active) in test [9]; -17.9% (active) in test [10]; -43.9% (active) in test [11]; -67.5% (active) in [12]. Moreover, the growth in test [14] was -44.3% (active); in test [15], 30.7%; in [16] it was 8.89% (active).

On to `NC(N)=Nc1nc2ccccc2o1`, for which the growth in [1] is 58.2%; in test [2], 110%; in test [3], 110%; in test [17] it was 110%; in test [4] it was 107%; in test [5], 102%. Besides, the growth is 95.1% in test [8]; 98.3% in [9]; 89.9% in test [10]; 122% in test [11]; 95.7% in test [12]; 96.8% in test [13]. Besides, the results for the growth in [14], in [15] and in [16] were 95.5%, 82.5% and 95.9%, respectively.

Turning to `COc1cc(/C(C#N)=C/c2ccc3c(c2OC)OCO3)cc2c1OCO2`, the growth was 32.3% in [1]; 28.8% in test [2]; 42.7% in test [3]; 16.2% in test [4]; 37.7% in test [5]; -36% (active) in test [6]. Moreover, the growth in test [7] is 0.131% (active); in test [8] it was -7.38% (active); in test [9], 52.7%; in test [10], 71.7%; in test [11] it was -39.4% (active); in test [12], 19.8%. Moreover, the growth was 21.4% in [13], 16.7% in [14], 12.8% in test [15] and 17.4% in test [16].

In the case of `Cc1c(C(N)=O)sc2c1c(=O)n(Cc1ccccc1)c1nnc(Nc3ccccc3)n21`, the growth in test [1] was 148%; in test [2] it was 89.2%; in test [3], 104%; in test [17] it was 117%; in test [4] it was 99.1%; in test [5] it was 104%. Also, the growth in test [6] is 115%; in test [8] it was 103%; in test [9] it was 89%; in test [10] it was 123%; in [11] it was 103%; in test [12], 108%. In addition, the growth in test [13] was 100%; in [14], 94.2%; in test [15] it was 110%; in test [16], 93.6%.

As to `O=C1c2c(Cl)c(Cl)c(Cl)c(Cl)c2C(=O)C2(Cl)CC=CCC12Cl` (stereo not given), the growth was -32.2% (active) in test [1]; -34.9% (active) in [2]; 95.7% in [3]; 105% in test [4]; -58.7% (active) in [5]; -93.5% (active) in test [6]. The growth in test [7] was 46.7%; in test [9], -38.3% (active); in test [10], 43.6%; in test [11] it was 21.5%; in [12], -68.7% (active); in test [13] it was -57.5% (active). For the same compound, the figures for the growth in [14], in test [15] and in test [16] were -90.2% (active), -43% (active) and -6.67% (active), respectively.

As for `COc1cc(-c2nn(-c3cccc(NC(=O)c4ccc(N5CCOCC5)c(C(F)(F)F)c4)c3)cc2-c2ccncc2)ccc1Cl`, the growth is 8.3% (active) in test [1]; 5.23% (active) in test [2]; 34.7% in test [3]; 52.3% in [17]; 1.88% (active) in test [4]; 41.8% in test [5]. The growth is -29.8% (active) in test [6]; -13.6% (active) in [7]; -7.13% (active) in test [8]; 27.5% in test [9]; 14.3% in test [10]; -35.1% (active) in [11]. Moreover, the growth was 25.2% in [12], 8.85% (active) in [13], 8.82% (active) in test [15] and 5.64% (active) in [16].

With `O=C(Nc1cccc(-n2cc(-c3ccncc3)c(-c3ccc(Cl)c(O)c3)n2)c1)Nc1ccc(Cl)c(C(F)(F)F)c1`, the growth is -10.5% (active) in [1]; -41.8% (active) in test [2]; 23.3% in test [3]; 7.47% (active) in test [4]; 10.4% in [5]; -43% (active) in test [6]. In addition, the growth in test [7] is -7.39% (active); in test [8], -16.9% (active); in test [9], -7.12% (active); in test [10], 1.33% (active); in test [11] it was -31.3% (active); in test [12], -19.7% (active). Also, the growth in test [13] is -16.6% (active); in test [14] it was -51% (active); in test [16], -27.3% (active).

`O=C1Nc2ccc(Cl)cc2C12Nc1cc(Cl)ccc1S2` (stereo not given): the growth in test [1] is 44.3%; in test [2], 99.2%; in test [3], 113%; in [4], 108%; in test [6], 72%; in test [7], 144%. Further, the growth in test [8] was 82.5%; in test [9], 33.8%; in [10] it was 80%; in test [11], 91.4%; in test [12], 98.9%; in test [13], 43.4%. For the same compound, the growth in test [14] is 61.2%; in [15], 78.9%; in [16], 70.7%.

For `COc1ccc(Nc2nn3c(C)cc(C)nc3c2C(=O)Nc2ccc(C)cc2)c(OC)c1`, the growth is 102% in test [1]; 100% in test [2]; 82.9% in test [3]; 102% in test [17]; 87.7% in test [4]; 97.1% in test [5]. Also, the growth was 105% in test [6]; 105% in [7]; 105% in test [8]; 87.7% in test [9]; 96.2% in test [10]; 105% in test [11]. Also, the growth in test [12] was 105%; in [14] it was 99%; in test [15], 94.2%; in [16], 100%.

(Values after PubChem BioAssay (NCI).)
